Data taken from PubChem BioAssay (NCI).
The panel holds about 83,000 compounds, 20% with a hit somewhere; the sample as a whole holds those more often.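 Compound tested at a single concentration for 48 hours in 96-well plates; a percent growth value below 10 was scored as active.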 The source made the active and inactive calls.

Experiments:
Assay in all cases: NCI-60 one-dose screen, 48 h (100 = growth as untreated, 0 = no growth, -100 = all killed)
Details in all cases: 10 µM unless noted
[1] = system: T-47D breast
[2] = system: BT-549 breast
[3] = system: MDA-MB-435 melanoma
[4] = system: SW-620 colon
[5] = system: MCF7 breast
[6] = system: HCT-116 colon
[7] = system: HCC-2998 colon
[8] = system: KM12 colon

Measured: growth

CC(=O)Nc1ccc(-c2cc3c(NCc4ccc(F)cc4)ncnc3s2)cc1
inactive: [1] 74% | [2] 71.7% | [3] 93% | [4] 97.7% | [5] 75.7% | [6] 80.7% | [7] 90.1% | [8] 99.3%

Cc1cc(=O)c2cc3nc(-c4cccnc4)oc3c(Br)c2o1
inactive: [1] 201% | [2] 103% | [3] 107% | [4] 99.5% | [5] 94.9% | [6] 99.9% | [7] 106% | [8] 109%

O=C(O)C1C[C@](O)(c2ccc(F)cc2)[C@@H](c2ccc(F)cc2)O1 (stereo not given in full)
inactive: [1] 88.2% | [2] 71% | [3] 99.1% | [4] 116% | [5] 97.5% | [6] 100% | [7] 115% | [8] 131%

COc1cc(-c2cccc([N+](=O)[O-])c2)c(-c2nc(-c3ccccc3)c(-c3ccccc3)n2C2CC2)cc1OC
inactive: [1] 23.9% | [2] 47.2% | [3] 67.4% | [4] 76.3% | [5] 34.8% | [6] 26.8% | [7] 81.2% | [8] 67.3%

Clc1ccc(/C=N\N=c2\scc(-c3ccc(Cl)cc3)n2/N=C/c2ccc(Cl)cc2)cc1
inactive: [1] 96.1% | [2] 107% | [3] 103% | [4] 99.9% | [5] 93.6% | [6] 90% | [7] 104% | [8] 105%

NC(=S)N/N=C/C(=O)O
inactive: [1] 40.9% | [2] 95% | [3] 92.5% | [4] 65.7% | [5] 11.7% | [7] 104% | [8] 99.4%
active: [6] 6.98%

O=C1NCC(=O)N(Cc2ccco2)[C@H]1Cc1ccccc1
inactive: [1] 88% | [2] 95.5% | [3] 104% | [4] 107% | [5] 91.5% | [6] 95.9% | [7] 109% | [8] 103%

O=C1Nc2ccc(Cl)cc2/C1=N/N=C/c1c[nH]c2ccccc12
inactive: [1] 73.4% | [2] 93.5% | [3] 87% | [4] 79.2% | [5] 71.1% | [6] 75.6% | [7] 101% | [8] 68.1%

Cn1cc(-c2ccc3ncc(-c4ccc(CC(=O)Nc5cc(C(C)(C)C)nn5C)cc4)cc3c2)cn1
active: [1] -3.95% [30 µM] | [2] -2.02% [30 µM] | [3] 2.73% [30 µM] | [5] 2.17% [30 µM] | [8] -40.1% [30 µM]
inactive: [4] 22.2% [30 µM] | [6] 20.4% [30 µM] | [7] 29.6% [30 µM]

O=c1ccn(C2OC(F)(CO)C(O)C2F)c(=O)[nH]1 (stereo not given)
inactive: [1] 81.2% | [2] 101% | [3] 103% | [4] 104% | [5] 91.6% | [6] 104% | [7] 99.1% | [8] 104%

O=C(NCc1cn(Cc2cccc(Oc3ccccc3)c2)nn1)c1cccnc1NCc1ccc(Cl)cc1
inactive: [1] 31.9% | [2] 41.1% | [4] 36.9% | [5] 14.9% | [6] 22.1%
active: [3] -2.51% | [7] 9.38%

Cc1c(C)c2c(c(C)c1NC(=O)/C=C\C(=O)O)CCC(C)(CCCC(C)CCCC(C)CCCC(C)C)O2 (stereo not given)
active: [2] -58.5% | [6] 4.08%
inactive: [1] 54.5% | [3] 50.9% | [4] 30% | [5] 51.2% | [7] 79.8% | [8] 29.2%

COc1cc2c(cc1OC)-c1ccc3cc4c(cc3c1N(CCCN(C)C)C2)OCO4
active: [6] 9.53%
inactive: [1] 54.6% | [2] 41.2% | [3] 44% | [4] 25.2% | [5] 26% | [7] 64.6% | [8] 38.4%

COc1ccc(Cn2cnc3cc(C(=O)Nc4cccc5ccccc45)ccc32)c(OC)c1
active: [3] -44.5% [30 µM] | [7] 6.79% [30 µM] | [8] 2.44% [30 µM]
inactive: [1] 59.8% [30 µM] | [2] 30.8% [30 µM] | [4] 22.7% [30 µM] | [5] 11.8% [30 µM] | [6] 10.3% [30 µM]

O=C(CCc1nc(-c2cccc(Cl)c2)no1)Nc1ccccn1
inactive: [1] 107% | [2] 95.7% | [3] 105% | [4] 103% | [5] 90.2% | [6] 99.1% | [7] 97.7% | [8] 98%

CC1(C)N=C(N)N=C(N)N1c1ccc(Cl)c(Cl)c1
inactive: [1] 69.8% | [2] 42.9% | [3] 27.4% | [4] 43.1% | [5] 21.4% | [6] 24.9% | [7] 20.8% | [8] 38.8%

O=C(/C=C/C12c3ccccc3C(c3ccccc31)C1C(=O)NC(=O)C12)c1ccccc1 (stereo not given)
inactive: [1] 51.7% | [2] 23.6% | [3] 13.8% | [4] 19.1% | [6] 14.3% | [7] 10.4%
active: [5] 9.25% | [8] 9.85%

Cc1ccc(/C(=N\N=C(N)N)c2ccccc2)cc1
inactive: [1] 23% | [2] 37.5% | [4] 30.3%
active: [3] 0.321% | [5] 5.02% | [6] -66.6% | [7] -3.26% | [8] 2.94%

COc1cc2c(=O)n(CCCn3ccnc3)c3c4cc5c(cc4ccc3c2cc1OC)OCO5
active: [1] -10.9% | [3] -25.3% | [5] 4.23% | [6] -62.1% | [8] 8.03%
inactive: [2] 28.4% | [4] 11% | [7] 33.3%

CC(C)(O)c1cccc(F)c1
inactive: [1] 140% | [2] 104% | [3] 103% | [4] 103% | [5] 98.4% | [6] 93.8% | [7] 105% | [8] 103%

Nc1nc(I)c2ncn(C3OC(CO)C(O)C3O)c2n1 (stereo not given)
inactive: [1] 94.9% | [2] 69.7% | [3] 91.6% | [4] 114% | [5] 96.6% | [6] 110% | [7] 103% | [8] 115%

N=C(N)c1ccc(-c2ccc(-c3ccc(Cl)c(Cl)c3)o2)cc1
inactive: [1] 64.3% | [2] 90%
active: [3] -42.1% | [4] -73.6% | [5] -68.9% | [6] -83% | [7] -75.7% | [8] -84.2%

COc1ccc(/C(C)=C(\c2ccc(Cl)cc2)c2ccc(OCCCN(C)C)cc2)cc1F
inactive: [1] 67.5% | [2] 88.3% | [3] 29.4% | [4] 38.3% | [5] 13% | [6] 21.2% | [7] 48.2% | [8] 29.2%

C=C1C(=O)O[C@H]2[C@H]1CC/C(COC(=O)/C=C\C(=O)NCc1ccc(Cn3c(=O)sn(CCCI)c3=O)cc1)=C\CC[C@@]1(C)O[C@@H]21
active: [1] -48.3% | [2] -56.2% | [3] -83.8% | [4] -76.3% | [5] -53.5% | [6] -48.8% | [7] -77.8% | [8] -77%

CN(C)c1ccc2cc(-c3ccccc3F)c(N)nc2c1
inactive: [1] 27.1% | [2] 25.5% | [4] 30% | [5] 27% | [6] 22.4% | [7] 54.3% | [8] 26%
active: [3] -9.25%

[2H]c1nc(Nc2ncc(F)c(-c3cc(F)c4nc(C)n(C(C)C)c4c3)n2)c([2H])c([2H])c1CN1CCN(C([2H])([2H])C([2H])([2H])[2H])CC1
inactive: [1] 54.6% | [2] 51.3% | [3] 51.7% | [4] 43.5% | [5] 30.3% | [6] 26.1% | [7] 82.4% | [8] 40.5%

O=[N+]([O-])c1ccccc1C(O)Cc1ccc2ccccc2n1 (stereo not given)
inactive: [1] 88.6% | [2] 109% | [3] 103% | [4] 96.7% | [5] 83.2% | [6] 93% | [7] 114% | [8] 87.6%

C[N+](C)(C)CCOC(OCC[N+](C)(C)C)(c1ccccc1)c1ccccc1
inactive: [1] 106% | [2] 101% | [3] 121% | [4] 103% | [5] 92.8% | [6] 105% | [7] 97%

COc1cccc(/C=C2\COc3ccc(O)cc3C2=O)c1OC
inactive: [1] 74.8% | [2] 57.8% | [3] 19.7% | [4] 30.5% | [5] 12.2% | [6] 34.3% | [7] 94.1%
active: [8] 7.8%
